Assay results from article PMC6212790, “How bacterial xenogeneic silencer rok distinguishes foreign from self DNA in its resident genome”.
Over roughly 33,000 sequences, “e-score” has its median near -0.037; the highest 2% begin near 0.34. The sample holds the highest values, similar sequences and a random draw of the others, so the mix is not that of the screen.

Biological target: T1, GST-Rok (full length) (Bacillus subtilis subsp. subtilis str. …, UniProt O34857 1-191)
T1 sequence: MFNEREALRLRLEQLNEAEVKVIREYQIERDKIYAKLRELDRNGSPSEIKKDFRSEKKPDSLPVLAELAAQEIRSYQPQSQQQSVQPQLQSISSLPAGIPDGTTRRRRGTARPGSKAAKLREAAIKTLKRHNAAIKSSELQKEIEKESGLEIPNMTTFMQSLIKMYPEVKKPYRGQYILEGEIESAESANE
Test: protein binding microarray; Rok is a gene silencer of Bacillus subtilis; high values mean tight binding
Details: protein: recombinant; tags: GST (pTH5325, pDEST15-Magic modified); dsDNA, one strand shown
How it was run: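 Each has a 25-mer constant primer and a 35-mer variable part from a de Bruijn sequence of order 10, covering every non-palindromic 8-mer at least 32 times (palindromic 16). Preference for each 8-mer is given as a rank-based, unitless enrichment score (E-score). Its range runs from 0.5 (most favored) to −0.5 (most disfavored).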

| Sequence | binding signal |
| --- | --- |
| CAACTATA | 0.307 E-score |
| CTACTGAA | 0.0898 E-score |
| GAAGCTAC | 0.323 E-score |
| AAATTTAT | 0.351 E-score |
| GAGTGAAA | -0.103 E-score |
| GGTTGTAC | 0.114 E-score |
| TAGGTAGA | 0.361 E-score |
| ATTATTAA | 0.0696 E-score |
| GCAGGGAA | -0.158 E-score |
| CGAACTAG | 0.319 E-score |
| ATTATACG | 0.381 E-score |
| CGCGATGC | -0.0559 E-score |
| GGTACTAA | 0.138 E-score |
| CGATAGAA | 0.344 E-score |
| TAGTAGGA | 0.209 E-score |
| ATAAATTG | 0.336 E-score |
| AGCCCGTG | -0.00226 E-score |
| CTAATTAC | 0.329 E-score |
| ATTAAGAC | -0.0587 E-score |
| AAAACTAC | 0.453 E-score |
| ACAAATTG | -0.0361 E-score |
| ATTCCTAC | 0.201 E-score |

| Sequence | binding signal |
| --- | --- |
| TATGTAGA | 0.292 E-score |
| ATAACTAA | 0.26 E-score |
| AAAATAAT | 0.246 E-score |
| ACTGTTCT | 0.0222 E-score |
| CTTACTCA | -0.0171 E-score |
| ACTAGTAA | 0.382 E-score |
| TTTAGAAA | 0.183 E-score |
| AGACTAAA | -0.0347 E-score |
| GATCAGAA | 0.11 E-score |
| TATTGCAA | 0.253 E-score |
| CCTAGTCG | -0.13 E-score |
| TATATATA | 0.477 E-score |
| CAATTGTA | 0.339 E-score |
| TATGGTCA | -0.0127 E-score |
| ACACACCG | 0.0452 E-score |
| AGATGCAA | -0.00215 E-score |
| CGTAGATA | 0.258 E-score |
| AGATATCC | -0.0591 E-score |
| GCATTTAA | 0.115 E-score |
| CGAATCTA | 0.305 E-score |
| CCTCACCG | -0.0671 E-score |
| CTATAATC | 0.279 E-score |

| Sequence | binding signal |
| --- | --- |
| TCCTACCA | 0.175 E-score |
| TATATACA | 0.409 E-score |
| ATCCTAAG | -0.0403 E-score |
| AATCTACG | 0.311 E-score |
| TAAATAAA | 0.231 E-score |
| ACTAACTC | 0.12 E-score |
| CTATAAGC | 0.113 E-score |
| GTATTCAA | 0.0317 E-score |
| ATAGATAT | 0.374 E-score |
| ACTATAAC | 0.214 E-score |
| CACGGTAG | 0.264 E-score |
| GGAATGTA | 0.103 E-score |
| AAGCGCAG | -0.165 E-score |
| GAGTACTA | 0.13 E-score |
| CTTCGAAA | -0.139 E-score |
| ATACTGTA | 0.34 E-score |
| ATTTTTAA | -0.0198 E-score |
| GACGTATA | 0.212 E-score |
| AGTAGTAA | 0.384 E-score |
| AAAGACAA | 0.02 E-score |
| CACTATCA | 0.219 E-score |
| AAGCCTCT | -0.124 E-score |

| Sequence | binding signal |
| --- | --- |
| CTACCTAA | 0.22 E-score |
| CGCATCGC | -0.115 E-score |
| AACTAAGA | 0.138 E-score |
| CATGCCGA | 0.0242 E-score |
| AGCTACCA | 0.358 E-score |
| ATGCTAGC | 0.313 E-score |
| CCCTTTTA | -0.102 E-score |
| GACTATTA | 0.157 E-score |
| ATAATACG | 0.349 E-score |
| AACGGCGC | -0.0478 E-score |
| CGATGGAA | 0.0214 E-score |
| GCTGCTGA | -0.177 E-score |
| TGTATACA | 0.351 E-score |
| ACCATGCG | -0.0629 E-score |
| AATCTAGC | 0.2 E-score |
| CTAGATAA | 0.302 E-score |
| ATATGTAA | 0.286 E-score |
| GATATTAA | 0.365 E-score |
| GTGCTTTA | -0.00122 E-score |
| AGTGGTAC | 0.191 E-score |
| ATCTACTC | 0.251 E-score |
| AATTTCGA | 0.352 E-score |
